aSyn yeast inh: inhibitors of alpha-synuclein toxicity in yeast. 0.14% of 370,000 active. Potency, µM (series often up to 46.1 µM), usual class: activators. Yeast expressing alpha-synuclein, growth rescue, BacTiter-Glo, 24 h; note: nearly all actives have a fitted effect of over 65% in size
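Readout is rescue of growth in alpha-synuclein-expressing yeast, so inhibitors of toxicity appear as activators. Growth after 24 hr at 30 deg C in galactose medium is quantified by luminescence.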
Abeta yeast res: restores growth of yeast expressing A-beta42 peptide; yeast expressing A-beta42, growth rescue, OD600, 48 h; response scale: 0% DMSO, 100% iron-clioquinol control; Potency, µM (series often up to 46.1 µM), actives largely listed as activators; 0.063% of 410,000 active; note: nearly all actives have a fitted effect of over 55% in size
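Yeast growth medium received pinned compounds, then yeast cells expressing toxic A-beta were added; plates incubated at 30 C for 48 hr. Growth read as absorbance at 600 nm, normalized to DMSO and equimolar FeCl3 plus clioquinol controls.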
MBNL1-CUG inh: blocks human MBNL1 binding to CUG repeat RNA; Potency, µM (series often up to 57.5 µM), actives largely listed as inhibitors; TR-FRET MBNL1-His/biotin-(CUG)12 binding, 665/545 ratio; 0.036% of 280,000 active; active = well fitted inhibition curve with a large enough effect in the signal ratio, with a control signal flat, not every such curve was filed as active; inconclusive = small, poorly fitted or top-dose-only effect, or effect the other way, or a change in a side signal; inactive = no such curve, though single readings can be large or run the other way; the % refers to the signal ratio
Target sequence (Q9NR56 whole entry, looked up): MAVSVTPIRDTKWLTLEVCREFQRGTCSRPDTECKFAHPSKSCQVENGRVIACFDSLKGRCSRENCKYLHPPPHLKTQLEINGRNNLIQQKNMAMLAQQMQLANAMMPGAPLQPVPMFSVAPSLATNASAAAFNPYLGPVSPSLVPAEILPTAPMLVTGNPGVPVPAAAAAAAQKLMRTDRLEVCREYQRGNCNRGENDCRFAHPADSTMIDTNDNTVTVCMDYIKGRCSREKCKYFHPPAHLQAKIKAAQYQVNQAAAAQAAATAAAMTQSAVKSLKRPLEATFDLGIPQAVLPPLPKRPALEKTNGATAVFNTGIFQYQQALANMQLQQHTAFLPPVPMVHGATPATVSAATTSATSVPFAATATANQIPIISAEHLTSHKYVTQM
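Compounds (final 92 nM to 58 uM) are added to His-tagged MBNL1 and biotin-(CUG)12, then terbium anti-His antibody and streptavidin-XL665 (5 nM final). After 60 min at room temperature, the 665/545 nm ratio is read.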
TDP43 rescue: inhibitors of TDP-43 toxicity in yeast. TDP-43 expressing yeast growth rescue, BacTiter-Glo, 24 h. Potency, µM (doses to about 46.1 µM), hits mostly activators. 1.8% of 410,000 active; note: nearly all actives have a fitted effect of over 50% in size
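Yeast cells expressing TDP-43 under galactose induction are exposed to compounds for 24 hr at 30 deg C. BacTiter-Glo luminescence measures growth, so protective compounds score as activators.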
GRP78 ERSR act: induces the endoplasmic reticulum stress response in human glioma cells. U87-MG GRP78 promoter luciferase reporter, 16 h. Potency, µM, usual class: activators. 0.02% of 420,000 active. AID 602332; note: series mostly up to about 76 µM; nearly all actives have a fitted effect of over 35% in size
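ERSR induction read as luciferase luminescence (Bright-Glo, 10 min at room temperature) in stably transfected human U87-MG glioma cells exposed to compounds for 16 h, using GRP78 as sensor.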
FUS yeast rescue: FUS proteinopathy suppression in yeast; S. cerevisiae FUS-expressing, growth rescue, OD600, 24 h; Potency, µM (titrated, usually from 76.6 µM), usual class: activators; 0.24% of 390,000 active; note: nearly all actives have a fitted effect of over 55% in size
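Cultures pregrown in 2.5% raffinose medium are shifted to minimal medium containing 2% galactose to express toxic FUS. Compounds are tested at several concentrations. After 24hr at 30C, growth is quantified at 600 nm absorbance.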
A number is an active result; . = inactive; ? = inconclusive; / = no result given. This is a sample that favours compounds with a hit; in the whole collection about 2% have one here. Unless noted, calls come from the whole dose curve; as a rule, active = well fitted curve in the direction sought with a large enough effect; inconclusive = small, poorly fitted or top-dose-only effect, or another doubt; inactive = no such curve, though single readings can be large; an effect the other way counts as inactive or inconclusive.

SMILES | aSyn yeast inh | Abeta yeast res | MBNL1-CUG inh | TDP43 rescue | GRP78 ERSR act | FUS yeast rescue
O=C(CCS(=O)(=O)c1cc(Br)cc2c1N(C(=O)C1CC1)CC2)NCc1ccc(Cl)cc1 | / | . | / | . | . | 28µM
COc1ccc(-c2cn3c(C)c(C(=O)N4CCN(c5ccccc5F)CC4)sc3n2)cc1 | . | . | . | . | . | ?
C/C(=N/OC(=O)c1ccccc1Br)c1ccc(C)cc1 | . | . | . | 14µM | . | .
COc1ccc(-c2nc(NC(=O)c3ccco3)sc2C)cc1 | . | . | / | . | . | .
C=CCn1c(COc2ccc(C)cc2)nnc1SCC(=O)Nc1ccc(Oc2ccccc2)cc1 | / | / | / | / | / | .
Brc1ccc2nc(-c3ccco3)c(Cc3ccsc3)n2c1 | . | . | / | 3.16µM | . | .
CCC(=O)NC(=S)Nc1cccc(NC(=O)c2ccccc2C)c1 | . | . | . | . | . | .
C[C@@H]1CC[C@]2(C(=O)O[C@@H]3O[C@H](CO)[C@@H](O)[C@H](O)[C@H]3O)CC[C@]3(C)C(=CCC4[C@@]5(C)C[C@@H](O)[C@H](O)[C@@](C)(C(=O)O[C@@H]6[C@H](O)C[C@@]7(C)C(CC[C@]8(C)C7CC=C7[C@H]9[C@](C(=O)O[C@@H]%10O[C@H](CO)[C@@H](O)[C@H](O)[C@H]%10O)(CC[C@@H](C)[C@@]9(C)O)CC[C@]78C)[C@@]6(CO)C(=O)O)C5CC[C@]43C)[C@@H]2[C@]1(C)O (some centres not stated) | . | . | / | . | . | 13µM
O=C(Nc1c(-c2ccccc2)nc2ncccn12)C1CC1 | / | / | / | / | / | .
c1coc(-c2nnc3sc(C4CCCCC4)nn23)c1 | . | . | . | 17.8µM | . | .
CCOC(=O)Cc1csc(NC(=O)COc2c(C)cccc2C)n1 | . | . | . | . | . | .
COc1cccc(NC(=O)CSC2=Nc3ccccc3C3=NC(CC(=O)NCc4ccccc4OC)C(=O)N23)c1 (configuration not stated) | / | . | / | . | . | 35µM
c1ccc(-c2nn3c(C4CCCCC4)nnc3s2)cc1 | . | . | . | 20µM | . | .
COc1ccc(Nc2nc(-c3sc(C)nc3C)cs2)cc1 | . | . | . | 20µM | . | .
COc1ccc(-c2nc(CCNC(=O)c3cccs3)cs2)cc1 | . | . | . | ? | . | .
COc1cc(C=NN2CCN(C(c3ccccc3)c3ccccc3)CC2)cc(OC)c1OC(C)=O | / | / | / | / | / | .
O=C(O)C1CCCCC1C(=O)Nc1ccc2c(c1)OCCO2 (configuration not stated) | . | . | . | . | . | .
COC(=O)c1ccc(N2C(=O)CC(N(C)CCc3ccc(OC)c(OC)c3)C2=O)cc1 (configuration not stated) | . | . | . | ? | . | .
Cc1cccc(C(=O)NC(=S)NNC(=O)Cc2ccccc2)c1 | . | . | . | . | . | ?
CCOC(=O)[C@]12CCCC=C1N(CCC1=CCCCC1)C(=O)[C@H](CC(=O)NCc1ccccc1)C2 | . | ? | / | 22µM | / | ?
O=C(OC12CCCN(C1)/C(=C/c1ccccc1)C2)c1ccccc1 (configuration not stated) | / | / | / | / | / | .
COc1cc(-c2coc3c(C(=O)NCc4ccc(N(C)C)cc4)cccc23)ccc1O | . | . | / | . | . | ?
COc1ccc(CN2CCCC(Cn3cc(C(=O)N4CCCC4)nn3)C2)c(O)c1 (configuration not stated) | / | / | / | / | . | /
CC(C)c1c(C(=O)NCC(C)(C)N2CCOCC2)cnn1-c1nccc(-c2cccs2)n1 | / | / | / | / | . | /
Cc1cccc(CN2C(=O)[C@@H]3Cc4c([nH]c5ccccc45)C(C)(C)N3C2=O)c1 | / | 7.9µM | / | / | . | .
SMILES | aSyn yeast inh | Abeta yeast res | MBNL1-CUG inh | TDP43 rescue | GRP78 ERSR act | FUS yeast rescue
CSc1nc(C(=O)N2CCc3c(cnc(C)c3CNC(=O)c3ccc4c(c3)OCO4)C2)cs1 | / | / | / | / | . | /
CN1C(=O)c2ccccc2N(C)C1c1ccccc1Cl (configuration not stated) | . | . | . | 15.8µM | . | .
COC(OC)c1ccc(C#N)c(SCc2ccccc2)n1 | . | . | / | 14.1µM | . | .
CCOc1ccccc1C(=O)Nc1ccccc1O | . | . | . | 14µM | . | .
CC1(C(=O)Nc2nc3ccccc3s2)CC1(Br)Br (configuration not stated) | . | ? | . | 10µM | . | .
COc1ccc(N2C(=O)N3[C@H](c4ccc(Br)cc4)[C@@H]4C(=O)N(C(C)(C)C)C(=O)[C@@H]4[C@]3(Cc3ccccc3)C2=O)cc1 | . | . | . | . | . | 12.6µM
CC(C)(C)NC(=O)C(c1ccc(C(F)(F)F)cc1)n1c(=O)c(-c2cc3ccccc3[nH]2)nc2ccccc21 (configuration not stated) | 7.1µM | ? | / | ? | / | .

Source: PubChem BioAssay
